The values below come from PubChem BioAssay (NCI).

SMILES strings stand for the structures. This is part of a sample that, as a whole, favours compounds with a hit. Of some 83,000 tested, about 20% had one in any assay.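 Cells were grown in 96-well plates and exposed to the test compound at a single concentration for 48 hours; results are reported as percent growth, with values below 10 considered active.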 A number with no mark means an inactive call. Activity calls are given as the source filed them.

For one experiment, the system named is MDA-MB-435 melanoma. Briefly: NCI-60 one-dose screen, 48 h (100 = growth as untreated, 0 = no growth, -100 = all killed). The settings on record: 10 µM unless noted.
As for `Nc1ncnc2c1N=C(c1ccc3c(c1)OCO3)CC(c1ccc([N+](=O)[O-])cc1)N2` (centres undefined), the growth was 79.8%.

Regarding `COC(=O)c1cc(-c2ccc(OC)cc2)[nH]c1N/N=C/c1c(Cl)cccc1Cl`, the growth was -54.7% (active).

In the case of `CN(CCOc1ccc(C#N)cc1)CCOc1ccc(C#N)cc1`, the growth was 86.3%.

For the compound `O=C(O)/C(=C\c1ccc(Cl)cc1)c1ccc(Cl)cc1`, the growth is 97.2%.

The next experiment has as its system SW-620 colon. The experiment is described as above. The settings on record: 10 µM unless noted.
In the case of `COc1cccc([C@H]2c3[nH]c4ccccc4c3C[C@H]3C(=O)N(CCCCCCC(=O)NO)CC(=O)N23)c1`, the growth was 57.4%.

As to `Clc1ccc(CNc2c3ccccc3nc3ccccc23)cc1`, the growth is 31%.

As to `COC(=O)c1c2c(c(C)[n+]([O-])c1C)C(=O)C=C(NCc1ccc(Br)cc1)C2=O`, the growth was -17.2% (active).

Consider `COc1ccc(C/C(C)=C(/c2ccc(OCCN3CCCCC3)cc2)c2ccc(OC(=O)NCc3ccccc3)cc2)cc1`, for which the growth is -83.5% (active).

As to `O=C1c2cccc(NCCN=Cc3cc(O)ccc3O)c2C(=O)c2c(NCCN=Cc3cc(O)ccc3O)cccc21`, the growth was -68.7% (active).

Consider `CS(=O)(=O)c1cccc(-c2c(-c3cccc(OS(N)(=O)=O)c3)nc3sccn23)c1`, for which the growth is 99.7%.

Consider `CCCCC[C@@H]1Cc2cc(O)c(C(=O)O)c3c2[C@H](C[C@]2(OC[C@@H](CC(=O)[C@@](C)(CC)C(=O)OC)[C@@H]2C)O3)O1`, for which the growth is 111%.

On to `Cc1ccc(Cl)cc1Nc1nc(C(F)(F)F)ccc1C(=O)N/N=C/c1cccnc1`, for which the growth is 22.7%.

For `CCCC(O)Cn1ncc(C(=O)OCC)c1NC(=O)NCc1ccccc1F` (centres undefined), the growth was 105%.

Regarding `COc1ccc(-c2nc(/C=C3\SC(=NCc4ccccc4)NC3=O)c3ccccn23)cc1`, the growth was -55.5% (active).

Turning to `COc1cccc(NC(=O)Cn2cc(CN3CCN(c4ccnc5cc(Cl)ccc45)CC3)nn2)c1`, the growth was 88.8%.

`CO[C@H]1/C=C(/C)CCC[C@H](C)[C@H](O)[C@@H](C)C(=O)C(C)(C)[C@@H](O)CC(=O)O[C@@H]1/C(C)=C/c1csc(C)n1`: the growth was 33.8%.

As to `CC(C)n1cnc2c(=S)nc[nH]c21`, the growth is 103%.

Turning to `COC(C(=O)[C@@H](O)[C@@H](C)O)[C@@H]1Cc2cc3cc(O[C@H]4C[C@@H](O[C@H]5C[C@@H](O)[C@H](O)C(C)O5)[C@H](O)C(C)O4)cc(O)c3c(O)c2C(=O)[C@H]1O[C@H]1C[C@@H](O[C@H]2C[C@@H](O[C@H]3C[C@@H](OC)[C@H](O)C(C)O3)[C@@H](O)C(C)O2)[C@H](O)C(C)O1` (some centres undefined), the growth is 39.7%.

`Cc1cccnc1NC(=S)Nc1ncccc1C`: the growth is 111%.

On to `NC(=O)c1c(NC(=O)c2ccccc2)sc2c1CCC(=O)C2`, for which the growth is 15.5%.

In the case of `CCCC(=O)NC(c1ccc2c(c1)OCO2)c1ccc2cccnc2c1O` (centres undefined), the growth was 25.7%.

In the case of `CCCCNc1ccc(C#N)c(OCCN(CC)CC)c1`, the growth was 109%.

Take `Cc1ccccc1NC(=O)c1sc2nc(C)c(C(=O)/C=C/c3ccccc3)cc2c1N`: the growth is -10.5% (active).

Turning to `COc1ccc(C(=O)Nc2ncc(Cc3ccc(F)cc3)s2)cc1`, the growth was 31%.

On to `COC(=O)c1c2c(c[n+]([O-])c1C)C(=O)C(NCc1ccccc1)=CC2=O`, for which the growth was -19% (active).

As for `Cn1ccc2c3c(ccc21)CC3=O`, the growth is 108%.

In the case of `COc1ccc2c3c([nH]c2c1)C(=O)c1nc(C)ccc1C3=O`, the growth is 42.8%.

Take `COC(=O)c1c2c(c(C)[n+]([O-])c1C)C(=O)C=C(NCc1ccc(OC)cc1)C2=O`: the growth is 0.249% (active).

Consider `O=C1Nc2ccccc2[C@]12CC(c1ccccc1)=NN2`, for which the growth was 23.4%.

`CCOc1nc(-c2ccccc2)cc2c(O)c(C(=O)NN)[nH]c(=O)c12`: the growth was 97.4%.

In the case of `CCN(CC)C(=S)SC(SC(=S)N(CC)CC)C(=O)c1nnn(-c2ccc([N+](=O)[O-])cc2)c1C`, the growth is 95.5%.

In the case of `CCOC(=O)/C=C1\S/C(=N\Nc2cc(=O)[nH]c3ccc(Cl)cc23)N(c2ccccc2)C1=O`, the growth is 77.3%.

As to `CCCc1cc(NC)nc(S(=O)(=O)CC)n1`, the growth is 105%.

On to `O=C(N/N=C/c1ccc(F)cc1)c1ccc(C(F)(F)F)nc1Nc1cccc(C(F)(F)F)c1`, for which the growth is 5.48% (active).

For the compound `CCn1c(SCC(=O)c2ccc(Br)cc2)nnc1-c1ccncc1`, the growth was 102%.

On to `COC(=O)c1cc(-c2ccccc2)[nH]c1N/N=C/c1c(Cl)cccc1Cl`, for which the growth was 13.3%.

With `O=C(Nc1nn(-c2ccc(Cl)cc2Cl)nc1-c1ccccc1)c1ccccc1`, the growth is 105%.

As to `CC(=O)N(N=Nc1ccccc1)c1cccc2ccccc12`, the growth is 55.8%.

Regarding `C#COc1cccc(Nc2ncnc3ncc(NC(=O)CCl)cc23)c1`, the growth is -55.1% [6.25 µM] (active).

Regarding `COc1cc(CNS(=O)(=O)c2ccc(C)cc2)ccc1OCc1cn(-c2ccc(Br)cc2)nn1`, the growth is 99.1%.

`Nc1ncnc2c1N=C(c1ccc3c(c1)OCO3)CC(c1ccc([N+](=O)[O-])cc1)N2` (centres undefined): the growth is 81.5%.

In the case of `COC(=O)c1cc(-c2ccc(OC)cc2)[nH]c1N/N=C/c1c(Cl)cccc1Cl`, the growth is 9.62% (active).

With `CN(CCOc1ccc(C#N)cc1)CCOc1ccc(C#N)cc1`, the growth was 57.8%.

For `O=C(O)/C(=C\c1ccc(Cl)cc1)c1ccc(Cl)cc1`, the growth was 106%.
